aSyn 5UTR act = Activators working through SNCA 5'UTR binding (MLPCN). alpha-synuclein 5'UTR reporter, activators screen. activity score, % (tested at 7.5 µM), hits read low. hit rate 7.1% among 300,000; in the data active = activity score below about -60%
Active calls of the source: *. The list is a sample of the results.

SMILES	aSyn 5UTR act
Nc1nc(N)nc(-c2ccc(Cl)cc2)n1	-112*
O=C(c1cc(COc2ccc(F)cc2Cl)on1)N1CCSCC1	-197*
O=C(O)c1cccc(NC(=S)N/N=C/c2ccccc2OCc2ccc(Br)cc2)c1	-84*
Cc1cc(C(=O)N/N=C2\CC(=O)c3ccccc32)c(C)n1-c1ccccc1	-112*
Cc1ccc(OCC(=O)N/N=C\c2cn(Cc3ccccc3)c3ccccc23)cc1C	76
Cc1cc(SCC(=O)c2cc3ccccc3o2)nc2ccccc12	-73*
Cc1cccc(NC(=O)c2ccc3c(c2)OCCO3)c1C	-113*
CN(C(=O)OC(C)(C)C)c1ccc(-c2nc3ccccc3s2)cc1	104
CCN(CC(=O)c1c(N)n(C)c(=O)n(C)c1=O)c1cccc2ccccc12	-72*
CCC(C)c1ccc(NC(=S)NN2CCOCC2)cc1 (centres undefined)	-99*
COc1ccc(Br)cc1/C=N/Nc1cccc(C(=O)O)c1	-76*
COc1ccc(/C=N/Nc2snc(SC)c2C#N)cc1OC	-146*
Cc1cccc(C)c1OCC(=O)Nc1ccc2c(c1)OCCO2	-158*
Fc1cccc(/C=N/Nc2nc3ccccc3[nH]2)c1	-160*
COc1ccc(-c2ccc3ccccc3n2)cc1OC	-171*
N/C(=N\OC(=O)c1ccc(Cl)cc1)c1cccnc1	-187*
Cc1ccc(N=C2NC(=O)/C(=C\c3ccco3)S2)cc1	-74*
COc1ccc(-c2cnnc(N/N=C/c3ccc(O)c(O)c3)n2)cc1	-90*
CCS(=O)(=O)Nc1ccc(C2=NN(S(C)(=O)=O)C(c3cccs3)C2)cc1 (centres undefined)	-101*
CC(C)c1ccc(C(O)Cc2nc3ccccc3n2C)cc1 (centres undefined)	-102*
O=C(c1ccc(S(=O)(=O)Cc2cc(F)ccc2F)c([N+](=O)[O-])c1)N1CCCCC1	-102*
Cc1ccc(C(=O)c2coc3ccc(O)cc23)cc1	-64*
COc1cccc(/C=N/n2c(N)nc3ccccc32)c1OC	-154*
COc1ccccc1C(=O)Nc1ccccc1SC(=O)c1ccccc1OC	-112*
S=C(NN=C(C1CC1)C1CC1)Nc1ccccc1	-63*
SMILES	aSyn 5UTR act
N#Cc1ccccc1N/C=C/C(=O)c1ccc(Cl)cc1	-169*
Cc1ccc2c(c1)C(=O)CC(c1ccc3c(c1)OCCO3)O2 (centres undefined)	-96*
c1ccn2c(SCc3ccc4c(c3)OCO4)nnc2c1	-93*
Cc1ccc(Cl)cc1Nc1nc(-c2sc(NC(=O)c3cccc(Cl)c3)nc2C)cs1	-201*
O=C(Nc1ccc(OC(F)(F)F)cc1)c1cnc2n(c1=O)CCS2	-160*
COc1ccc(NN=Nc2ccc([N+](=O)[O-])cc2)cc1	-240*
COc1ccc(NC(=O)/C=C/c2ccc(F)cc2)cn1	-114*
N#CCC(=O)Nc1ccc(C(=O)OCC(=O)c2ccc3c(c2)OCCO3)cc1	-112*
O=C(O)c1cccc(Nc2nc(-c3cc4ccccc4oc3=O)cs2)c1	-98*
Clc1ccc2c(c1)C1OCCC1C(c1ccco1)N2 (centres undefined)	-125*
COc1cccc2sc(Nc3nc(-c4ccncc4)cs3)nc12	105
COc1ccccc1N1CCN(/N=C/c2cc(Br)ccc2F)CC1	-93*
c1ccc(OCCSc2nnnn2C2CCCCC2)cc1	-122*
COC(=O)c1cnc(SCC(=O)c2ccccc2)n1C	-94*
O=[N+]([O-])c1cccc(/C=C/c2ccccn2)c1	-141*
O=[N+]([O-])c1ccccc1-c1nc(-c2ccc(Br)o2)no1	-266*
COc1ccc(-n2c(=S)[nH]c3cc(C(=O)Nc4ccc(F)cc4)ccc3c2=O)c(OC)c1	-142*
O=C(CCSc1ccc(Cl)cc1)N1CCN(c2ncccn2)CC1	-103*
C/C(CC(=O)Nc1ccc(Cl)cc1C(F)(F)F)=N\NC(=O)c1cccs1	-106*
Cn1nccc1C(=O)Nc1sc2c(c1C(N)=O)CCCC2	-126*
O=C1C(Nc2ccc(O)cc2)=C/C(=N/S(=O)(=O)c2cccs2)c2ccccc21	114
c1cncc(Nc2nc(-c3cccnc3)cs2)c1	-72*
Clc1ccc(-n2ncc3c(NCc4cccs4)ncnc32)cc1	-249*
CN(C)c1ccc(/C=C/c2ccc3ccccc3n2)cc1	89
COc1ccc(N=Cc2c(O)[nH]c3ccccc23)cc1	-144*
SMILES	aSyn 5UTR act
COc1ccc(C(=O)Nc2sc(C)c(-c3ccccc3)c2C#N)cc1OC	-92*
Oc1cc(NCc2cccnc2)ccc1-c1nc2ccccc2o1	-100*
Cc1ccc(NC(=O)Nc2cnc3ccccc3c2)cc1	-144*
CCOc1cccc(-c2cc(C(=O)NN)[nH]n2)c1	-64*
Cc1[nH]nc(Nc2ccccc2)c1[N+](=O)[O-]	-72*
COc1ccc(-c2csc(=NCCO)n2-c2ccccc2)cc1	-99*
CSc1ccccc1NC(=O)COc1ccc(Cl)cc1C	-63*
COc1ccc(OC)c(Nc2c3c(nc4ccccc24)CCC3)c1	106
COc1cc2c(c(OC)c1OC)-c1ccc(OC)c(=O)cc1[C@@H](NC(C)=O)CC2	96
O=C(CSCc1ccc(F)cc1)Nc1ccc(F)cc1	-76*
O=C(O)c1ccccc1OCc1nc2ccccc2s1	-146*
COc1ccc(NC(=O)COc2ccc(/C=N/O)cc2OC)cc1	-67*
COc1ccc(C(=O)Cn2c(=N)n(C)c3ccccc32)cc1	-62*
COc1ccc(-c2nc3cc(C)ccn3c2NCc2ccc3c(c2)OCO3)cc1	-112*
CC1CC(C)CN(S(=O)(=O)c2ccc(C(=O)NCCCn3ccnc3)cc2)C1 (centres undefined)	98
O=C(NC(=O)c1ccccc1)Nc1ccc(-c2cnco2)cc1	-143*
Cc1ncoc1C(=O)Nc1ccc(Oc2ccccc2)cc1	-104*
O=C(O)CCc1ccc(S(=O)(=O)Nc2ccccc2C(=O)NCCc2ccccc2)cc1	-118*
COc1cccc(CNc2ccc(F)c(Cl)c2)c1O	-184*
Cc1ccc2[nH]c(=O)c(-c3nc4cc(C)ccn4c3NCc3ccco3)cc2c1	-78*
FC(F)(F)c1cnc(-c2cnc(-c3cccnc3)nc2)c(Cl)c1	-124*
Cc1ccc(NC(=S)N2CCCCCC2)cc1	-94*
CCCOc1ccc(C(=O)NNC(=S)NC(=O)CC)cc1	85
Clc1ccc(-n2ncc3c(NCc4cccnc4)ncnc32)cc1Cl	-87*
COc1ccc(-c2cc3ccccc3oc2=O)cc1NC(=O)c1ccc([N+](=O)[O-])o1	-240*
SMILES	aSyn 5UTR act
Cc1ccc(S(=O)(=O)[N-]c2nc3ccccc3nc2-n2cc[n+](Cc3ccccc3)c2)cc1	-97*
COc1ccccc1NC(=O)C(=O)Nc1ccccn1	-167*
CCOc1ccc(N2Cc3ncccc3C2=O)cc1	-103*
Cc1[nH]c2ccccc2c1C(=O)C(=O)Nc1ccc2c(c1)OCCO2	-126*
Cc1ccc(-c2csc(NC(=O)N3CCOCC3)n2)cc1	-103*
C=C(C)CNC(=O)CCc1nnc(C2(c3ccc(Cl)cc3)CCC2)o1	-98*
Cc1cc(=O)oc2cc(OCc3ccccc3)ccc12	-130*
Cc1cc2cc(CNC(=O)Nc3ccccc3)ccc2[nH]1	-98*
O=C(Nc1cccnc1Cl)c1cc(-c2ccc(F)cc2)on1	-74*
COc1cccc2cc(C(=O)OC3CCN(C)CC3)c(=O)oc12	-88*
